The target in experiment [1] is T1, Ephrin type-A receptor 3 (Homo sapiens) (UniProt P29320).
T1 sequence (whole entry): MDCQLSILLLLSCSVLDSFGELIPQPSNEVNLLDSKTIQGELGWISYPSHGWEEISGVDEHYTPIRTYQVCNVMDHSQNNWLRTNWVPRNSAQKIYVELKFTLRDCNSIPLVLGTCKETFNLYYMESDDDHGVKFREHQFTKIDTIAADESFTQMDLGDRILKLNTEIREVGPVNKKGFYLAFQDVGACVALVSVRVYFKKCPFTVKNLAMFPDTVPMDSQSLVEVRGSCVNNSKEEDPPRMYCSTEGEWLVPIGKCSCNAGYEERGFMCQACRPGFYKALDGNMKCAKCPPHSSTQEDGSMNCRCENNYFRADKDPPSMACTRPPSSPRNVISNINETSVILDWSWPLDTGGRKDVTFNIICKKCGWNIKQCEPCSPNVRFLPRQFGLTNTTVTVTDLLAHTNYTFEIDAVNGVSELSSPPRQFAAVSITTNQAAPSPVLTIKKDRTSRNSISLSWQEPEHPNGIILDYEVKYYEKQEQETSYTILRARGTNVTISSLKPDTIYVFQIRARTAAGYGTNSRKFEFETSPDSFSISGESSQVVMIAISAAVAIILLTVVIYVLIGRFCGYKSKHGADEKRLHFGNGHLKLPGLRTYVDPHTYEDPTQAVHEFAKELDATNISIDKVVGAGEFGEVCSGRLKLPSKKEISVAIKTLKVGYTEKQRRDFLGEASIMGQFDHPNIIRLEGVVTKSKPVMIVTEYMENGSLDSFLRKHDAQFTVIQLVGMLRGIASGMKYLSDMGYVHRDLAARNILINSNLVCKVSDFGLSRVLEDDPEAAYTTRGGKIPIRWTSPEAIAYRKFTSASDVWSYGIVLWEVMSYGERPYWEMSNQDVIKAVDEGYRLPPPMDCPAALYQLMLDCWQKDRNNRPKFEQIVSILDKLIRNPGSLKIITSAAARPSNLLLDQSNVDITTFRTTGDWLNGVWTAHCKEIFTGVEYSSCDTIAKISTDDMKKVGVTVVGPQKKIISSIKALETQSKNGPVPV
As to conditions: at 10 µM.

Experiment [2] deals with Ephrin type-A receptor 4 (Homo sapiens) (UniProt P54764). As to conditions: at 1 µM.
The target is the same in experiment [3]. As to conditions: at 10 µM.
Experiment [4] has as its target Ephrin type-A receptor 5 (Homo sapiens) (UniProt P54756). As to conditions: at 1 µM.
The target is the same in experiment [5]. The settings on record: at 10 µM.
Experiment [6] has as its target Ephrin type-A receptor 7 (Homo sapiens) (UniProt Q15375). As to conditions: at 1 µM.
Experiment [7] has the same target. As to conditions: at 10 µM.
Experiment [8] addresses T2, Ephrin type-A receptor 8 (Homo sapiens) (UniProt P29322).
T2 sequence (whole entry): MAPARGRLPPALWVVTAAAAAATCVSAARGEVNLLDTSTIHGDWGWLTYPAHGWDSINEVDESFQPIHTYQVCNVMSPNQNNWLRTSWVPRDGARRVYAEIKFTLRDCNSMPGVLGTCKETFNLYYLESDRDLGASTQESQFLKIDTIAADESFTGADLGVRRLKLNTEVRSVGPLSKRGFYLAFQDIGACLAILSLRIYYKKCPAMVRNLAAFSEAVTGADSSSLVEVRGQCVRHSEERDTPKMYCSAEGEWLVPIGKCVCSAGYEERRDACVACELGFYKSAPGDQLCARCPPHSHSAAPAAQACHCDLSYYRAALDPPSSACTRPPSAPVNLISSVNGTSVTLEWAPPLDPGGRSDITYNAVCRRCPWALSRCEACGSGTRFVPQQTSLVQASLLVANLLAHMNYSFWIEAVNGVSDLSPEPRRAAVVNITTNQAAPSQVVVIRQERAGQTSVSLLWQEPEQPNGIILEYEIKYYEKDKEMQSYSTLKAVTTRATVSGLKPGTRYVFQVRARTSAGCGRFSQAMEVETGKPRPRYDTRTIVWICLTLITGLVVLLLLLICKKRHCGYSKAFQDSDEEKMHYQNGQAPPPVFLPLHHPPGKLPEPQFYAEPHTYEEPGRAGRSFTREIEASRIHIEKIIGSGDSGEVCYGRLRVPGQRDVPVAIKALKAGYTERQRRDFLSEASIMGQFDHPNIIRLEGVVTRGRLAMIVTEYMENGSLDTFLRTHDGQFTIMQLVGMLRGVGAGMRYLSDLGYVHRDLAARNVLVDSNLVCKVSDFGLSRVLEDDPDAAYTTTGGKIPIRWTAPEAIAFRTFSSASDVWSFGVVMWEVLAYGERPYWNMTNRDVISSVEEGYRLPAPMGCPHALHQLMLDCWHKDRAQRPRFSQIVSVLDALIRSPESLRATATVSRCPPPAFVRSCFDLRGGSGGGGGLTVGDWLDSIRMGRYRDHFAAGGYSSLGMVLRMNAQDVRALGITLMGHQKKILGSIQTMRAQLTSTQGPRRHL
As to conditions: at 1 µM.

For experiment [9], the target named is T2, Ephrin type-A receptor 8 (Homo sapiens). As to conditions: at 10 µM.
Experiment [10] has as its target T3, Ephrin type-B receptor 1 (Homo sapiens) (UniProt P54762).
T3 sequence (whole entry): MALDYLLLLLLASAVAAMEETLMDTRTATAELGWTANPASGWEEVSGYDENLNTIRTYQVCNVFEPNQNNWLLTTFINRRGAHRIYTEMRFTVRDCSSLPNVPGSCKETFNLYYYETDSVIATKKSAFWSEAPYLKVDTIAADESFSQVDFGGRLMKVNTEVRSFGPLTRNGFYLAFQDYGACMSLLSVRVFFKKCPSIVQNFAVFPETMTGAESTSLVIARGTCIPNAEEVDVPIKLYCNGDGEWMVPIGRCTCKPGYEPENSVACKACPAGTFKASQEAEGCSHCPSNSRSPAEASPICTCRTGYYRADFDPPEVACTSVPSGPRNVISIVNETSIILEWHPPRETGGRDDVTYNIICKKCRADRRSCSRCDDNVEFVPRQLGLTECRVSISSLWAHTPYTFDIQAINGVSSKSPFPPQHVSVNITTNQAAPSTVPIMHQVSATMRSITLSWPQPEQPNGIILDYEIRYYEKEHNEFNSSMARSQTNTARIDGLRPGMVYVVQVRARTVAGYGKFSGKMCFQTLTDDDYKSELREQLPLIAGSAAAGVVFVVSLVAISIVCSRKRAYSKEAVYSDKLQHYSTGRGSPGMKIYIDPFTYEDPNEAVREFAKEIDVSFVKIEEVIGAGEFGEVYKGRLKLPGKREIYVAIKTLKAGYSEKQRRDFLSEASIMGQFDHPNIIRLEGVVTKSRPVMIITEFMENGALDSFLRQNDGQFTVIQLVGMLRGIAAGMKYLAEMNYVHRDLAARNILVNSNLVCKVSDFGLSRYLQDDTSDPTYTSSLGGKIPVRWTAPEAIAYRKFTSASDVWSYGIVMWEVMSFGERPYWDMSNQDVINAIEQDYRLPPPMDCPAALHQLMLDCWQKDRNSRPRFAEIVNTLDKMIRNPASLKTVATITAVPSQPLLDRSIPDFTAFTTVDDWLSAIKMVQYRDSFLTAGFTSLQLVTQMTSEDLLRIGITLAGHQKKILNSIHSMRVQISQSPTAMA
As to conditions: at 1 µM.

One may read the residual activity as the signal under treatment as a percentage of the control signal.

Ephrin type-A receptor 4 (Homo sapiens), sequence (P54764 whole entry): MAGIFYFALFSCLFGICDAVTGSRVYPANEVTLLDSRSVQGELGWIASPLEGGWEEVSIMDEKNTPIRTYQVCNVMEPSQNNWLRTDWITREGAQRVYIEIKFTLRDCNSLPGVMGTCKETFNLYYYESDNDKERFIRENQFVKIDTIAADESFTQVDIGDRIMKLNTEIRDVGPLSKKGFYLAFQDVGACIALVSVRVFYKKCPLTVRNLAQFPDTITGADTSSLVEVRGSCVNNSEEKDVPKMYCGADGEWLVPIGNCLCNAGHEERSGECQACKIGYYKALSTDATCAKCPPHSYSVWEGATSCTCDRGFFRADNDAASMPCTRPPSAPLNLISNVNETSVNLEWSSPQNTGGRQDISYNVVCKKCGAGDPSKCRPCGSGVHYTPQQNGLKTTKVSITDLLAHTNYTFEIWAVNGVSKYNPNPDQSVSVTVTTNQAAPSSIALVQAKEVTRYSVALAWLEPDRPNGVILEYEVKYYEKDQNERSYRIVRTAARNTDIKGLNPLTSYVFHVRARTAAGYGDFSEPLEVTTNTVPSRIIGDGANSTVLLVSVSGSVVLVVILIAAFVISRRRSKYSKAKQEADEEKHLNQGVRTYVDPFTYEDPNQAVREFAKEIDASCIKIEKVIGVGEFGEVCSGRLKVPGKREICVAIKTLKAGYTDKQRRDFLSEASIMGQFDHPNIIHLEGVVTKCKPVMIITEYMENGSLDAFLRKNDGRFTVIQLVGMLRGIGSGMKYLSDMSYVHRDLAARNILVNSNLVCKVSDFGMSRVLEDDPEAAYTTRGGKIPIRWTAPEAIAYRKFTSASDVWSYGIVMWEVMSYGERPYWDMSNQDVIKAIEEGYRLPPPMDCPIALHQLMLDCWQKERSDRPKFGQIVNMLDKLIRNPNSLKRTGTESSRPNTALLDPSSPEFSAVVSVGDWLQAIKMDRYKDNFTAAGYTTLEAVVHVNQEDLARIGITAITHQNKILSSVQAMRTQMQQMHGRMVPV
Ephrin type-A receptor 5 (Homo sapiens), sequence (P54756 whole entry): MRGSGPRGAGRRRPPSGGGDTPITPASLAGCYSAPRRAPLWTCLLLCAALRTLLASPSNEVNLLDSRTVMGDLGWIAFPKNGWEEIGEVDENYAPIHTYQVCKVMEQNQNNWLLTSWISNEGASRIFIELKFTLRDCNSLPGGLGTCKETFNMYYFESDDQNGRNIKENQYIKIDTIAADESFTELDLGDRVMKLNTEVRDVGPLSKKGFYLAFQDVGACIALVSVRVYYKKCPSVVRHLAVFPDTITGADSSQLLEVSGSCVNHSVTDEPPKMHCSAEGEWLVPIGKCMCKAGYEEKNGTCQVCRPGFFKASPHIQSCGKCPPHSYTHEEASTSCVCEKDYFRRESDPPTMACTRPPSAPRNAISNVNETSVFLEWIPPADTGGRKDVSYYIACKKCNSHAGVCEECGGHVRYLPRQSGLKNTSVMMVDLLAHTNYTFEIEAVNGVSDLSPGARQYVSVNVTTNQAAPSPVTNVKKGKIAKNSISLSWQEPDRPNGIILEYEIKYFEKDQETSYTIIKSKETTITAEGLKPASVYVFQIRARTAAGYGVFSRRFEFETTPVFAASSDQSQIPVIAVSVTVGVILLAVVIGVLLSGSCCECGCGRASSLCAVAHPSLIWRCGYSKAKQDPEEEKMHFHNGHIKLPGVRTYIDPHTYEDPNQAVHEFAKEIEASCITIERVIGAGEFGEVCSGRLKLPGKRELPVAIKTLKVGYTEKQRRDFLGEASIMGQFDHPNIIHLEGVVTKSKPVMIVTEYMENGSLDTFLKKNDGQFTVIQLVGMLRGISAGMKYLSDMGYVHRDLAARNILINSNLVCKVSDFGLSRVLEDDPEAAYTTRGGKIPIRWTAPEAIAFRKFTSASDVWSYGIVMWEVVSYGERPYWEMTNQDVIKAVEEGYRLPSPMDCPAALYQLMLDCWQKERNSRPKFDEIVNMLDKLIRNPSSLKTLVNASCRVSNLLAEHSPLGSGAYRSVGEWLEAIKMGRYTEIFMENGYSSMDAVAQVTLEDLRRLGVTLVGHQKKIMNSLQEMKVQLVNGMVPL
Ephrin type-A receptor 7 (Homo sapiens), sequence (Q15375 28-998 limits assumed): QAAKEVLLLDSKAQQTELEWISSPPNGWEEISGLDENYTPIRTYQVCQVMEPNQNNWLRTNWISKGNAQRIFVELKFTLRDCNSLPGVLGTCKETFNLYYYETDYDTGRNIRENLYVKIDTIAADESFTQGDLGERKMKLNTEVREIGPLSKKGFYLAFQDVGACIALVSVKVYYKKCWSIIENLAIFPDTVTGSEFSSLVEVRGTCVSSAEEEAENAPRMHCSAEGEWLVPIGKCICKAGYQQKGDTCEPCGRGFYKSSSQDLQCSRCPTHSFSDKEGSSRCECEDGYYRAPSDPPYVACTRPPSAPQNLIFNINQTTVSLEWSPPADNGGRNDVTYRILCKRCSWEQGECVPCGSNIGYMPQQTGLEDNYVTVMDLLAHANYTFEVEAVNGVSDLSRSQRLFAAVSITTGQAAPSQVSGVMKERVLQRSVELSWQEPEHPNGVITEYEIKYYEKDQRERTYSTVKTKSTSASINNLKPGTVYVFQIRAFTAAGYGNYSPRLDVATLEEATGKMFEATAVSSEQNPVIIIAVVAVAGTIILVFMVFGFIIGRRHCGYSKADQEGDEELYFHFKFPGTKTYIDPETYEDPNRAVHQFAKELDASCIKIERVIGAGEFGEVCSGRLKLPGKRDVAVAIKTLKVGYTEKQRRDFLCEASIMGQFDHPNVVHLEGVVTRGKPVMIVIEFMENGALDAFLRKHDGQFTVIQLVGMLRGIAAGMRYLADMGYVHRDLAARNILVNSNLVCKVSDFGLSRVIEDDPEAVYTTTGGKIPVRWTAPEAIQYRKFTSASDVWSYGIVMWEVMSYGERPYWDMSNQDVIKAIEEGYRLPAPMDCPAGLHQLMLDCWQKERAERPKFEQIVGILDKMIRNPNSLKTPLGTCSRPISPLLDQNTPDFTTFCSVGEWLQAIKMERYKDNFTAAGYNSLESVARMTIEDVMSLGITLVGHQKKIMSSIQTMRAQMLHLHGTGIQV

Turning to `Oc1ccc(-c2nc(-c3ccc(F)cc3)c(-c3ccncc3)[nH]2)cc1`, the residual activity stood at 81% in experiment [1]; 117% in experiment [2]; 87% in experiment [3]; 103% in [4]; 56% in experiment [5]; 103% in experiment [6]. Besides, the residual activity in experiment [7] was found to be 58%; in [8] it was 93%; in experiment [9], 45%; in [10], 115%.
